55 compounds from ChEMBL document CHEMBL4513216, “Probing the Open Global Health Chemical Diversity Library for Multistage-Active Starting Points for Next-Generation Antimalarials” (ACS Infect Dis, 2020) can be followed below.

The campaign covered roughly 68,000 compounds. About 2,700 (4%) showed an effect of 50% or more. Only a selection was taken, and strong results are over-represented in it overall.

For this assay, the system named is Plasmodium berghei. The experiment in a line: Screen against P. berghei liver stage (PbLuc), transformed with Luciferase, at 2uM. It counts as functional, HepG2. To be noted: tested at 2 uM.
As to `CCCOCC(=O)NS(=O)(=O)c1ccc2c(c1)OCCCO2`, the INHIBITION turned out to be -16.42%.
Take `CN(C(=O)CCC(F)(F)F)c1cccc2ncccc12`: the INHIBITION is recorded as 59.67%.
Regarding `Cc1cc(-c2cccc(C(=O)O)c2)nc(C2CCN(C(C)C)CC2)n1`, the INHIBITION was found to be 24.56%.
Take `CC(C#N)CNS(=O)(=O)c1ccc(Br)c(F)c1` (stereo not given): the INHIBITION stood at 64.21%.
Then `CCc1noc(C(C)N(C)CC(=O)Nc2c(C)cccc2C)n1` (stereo not given), with 32.81%.
On to `Cc1cccc(C2(O)CCN(Cc3ccccc3N3CCCC3)CC2)c1`, for which the INHIBITION is given as 4.06%.
Regarding `c1coc(-c2nc(CN3CCn4c(nnc4C4CC4)C3)cs2)c1`, the INHIBITION worked out at 39.65%.
With `Cc1nn2cccnc2c1C(=O)N1CCCC(n2ccnc2C)C1` (stereo not given), the INHIBITION was found to be 56.02%.
`O=C(CC1CCCC1)N1C[C@@H]2C[C@@H]1CN2`: the INHIBITION is on record as 30.4%.
For `O=C(c1ccc(-c2nc[nH]n2)cc1)N1CCOC(C(F)(F)F)C1` (stereo not given), the INHIBITION worked out at 50.91%.
Take `Cc1cc(CN2C[C@H](N3CCOCC3)[C@@H]3OCCC[C@@H]32)oc1C`: the INHIBITION is on record as -0.23%.
Take `CCNC(c1ccc(Cl)cc1)c1cccnc1` (stereo not given): the INHIBITION was 8.37%.
In the case of `CN(CCc1nccs1)C(=O)CC1(O)CCCCC1`, the INHIBITION stood at 25.78%.
In the case of `O=C(CCOc1cccc(F)c1)N1CCCC1Cn1cccn1` (stereo not given) it was 8.37%.
For the compound `Cc1c(C2CC2)n[nH]c1NC(=O)C1CCCN(C(=O)NCC(C)C)C1` (stereo not given), the INHIBITION is given as -7.81%.
In the case of `CC(=O)N1CCCCCC1C1CCN(Cc2nnc(C(C)(C)C)o2)CC1` (stereo not given) it was 30.82%.
Regarding `CN(C(=O)CC1=CCCCC1)C1CCCN(C2Cc3ccccc3C2)C1` (stereo not given), the INHIBITION is listed as -12.75%.
Take `O=C(CC1CN(Cc2ccccc2)CCO1)Nc1ccsc1` (stereo not given): the INHIBITION was 19.53%.
Turning to `CC(C)=CCCC(C)CN1CCC(n2cc(C(C)(C)O)nn2)CC1` (stereo not given), the INHIBITION came out at 15.27%.
Turning to `CSCC(C)(O)CNS(=O)(=O)c1ccc(Br)cc1` (stereo not given), the INHIBITION is 9.27%.
Consider `CCc1noc(CS(=O)(=O)Cc2nc(Cc3ccccc3)no2)n1`, for which the INHIBITION was 34%.
On to `COC(=O)C1CCN(C(=O)NCC(C)Cc2cccs2)CC1` (stereo not given), for which the INHIBITION was 55.39%.
On to `COc1cccc(OCCc2nc3c(cc2C(N)=O)CCC3)c1`, for which the INHIBITION came out at 23.18%.
For `CCc1ccc(CN2CCC3(CCCN(C(=O)c4cnccn4)C3)C2)o1` (stereo not given), the INHIBITION is recorded as -26.14%.
Regarding `CN(C)C(=O)N1CCc2onc(C(=O)Nc3cccnc3)c2C1`, the INHIBITION was determined as 67.19%.
In the case of `COc1ccc(CNC(=O)N(Cc2ccc(F)cc2F)C2CC2)cn1` it was -67.07%; in that of `CCn1nccc1CNC(=O)CCC1CCCC1`, 59.21%; in that of `CC(C)C(C)NC(=O)CCN1C(=O)CCc2cc(F)ccc21` (stereo not given), 31.16%.
As to `CCc1cc(NCc2ccccc2CN2CCCC2)n2ncnc2n1`, the INHIBITION was -23.61%.
In the case of `c1csc(C2(NCc3csc(C4CC4)n3)CCCC2)n1`, the INHIBITION is listed as -56.92%.
Consider `CC(Cn1cc(Br)cn1)C(=O)Nc1ccc(C(N)=O)cc1` (stereo not given), for which the INHIBITION is given as -34.79%.
With `Cc1nnc(CN(Cc2cccc(Cl)c2)C(C)C)o1`, the INHIBITION is reported as 41.05%.
For `Cc1nc2ccccc2nc1NCc1cccc(OCC2CCCO2)c1` (stereo not given), the INHIBITION is 17.25%.
Then `COc1cc(F)ccc1C(C(=O)O)N(C)Cc1ccon1` (stereo not given), with 12.55%; and `CNc1nc(C2CCCN(C(=O)C(C)(C)OC)C2)nc2c1CN(C)CC2` (stereo not given), with -11.02%.
On to `C[C@@H](NCc1cccc(Cl)c1)c1onc(-c2ccc(F)cc2)c1C(=O)O`, for which the INHIBITION is on record as 37.54%.
With `Cc1nccn1CCC1CCN(C2CCC3(CCNCC3)CC2)CC1`, the INHIBITION is listed as 34.52%.
On to `Cc1cc(C)c(C)c(OCCCNC(=O)NC(C)c2nncn2C)c1` (stereo not given), for which the INHIBITION turned out to be 38.97%.
As to `CNC(=O)CCS(=O)(=O)Cc1cc(Cl)c2c(c1)OCCCO2`, the INHIBITION came out at 19%.
On to `Cc1cccc(C(=O)NCc2ccccc2)n1`, for which the INHIBITION worked out at 5.09%.
With `O=C(CC1CCN(c2cccnn2)CC1)NC1CCOCC1`, the INHIBITION is on record as -36.08%.
As for `COc1cc(OC)cc(C(=O)N(C)Cc2nnc3ccccn23)c1`, the INHIBITION was 34.39%.
For the compound `COCCC(=O)Nc1cnn(COc2ccc(F)cc2Cl)c1`, the INHIBITION came to -17.37%.
Consider `O=C1CC(c2ccccc2)C2(CCN(Cc3nccs3)CC2)N1` (stereo not given), for which the INHIBITION was -4.2%.
For the compound `CC(C)c1nn(C)c(N2CCOCC2)c1CNC(C)c1ccco1` (stereo not given), the INHIBITION is 53.98%.
In the case of `O=C(CN1CC(c2nc(C3CC3)no2)C1)N1CCOCC1`, the INHIBITION amounted to 56.9%.
In the case of `CCN(CC1CCOC1)C(=O)Nc1ccc(N2CCOCC2)nc1` (stereo not given) it was -25.45%.
With `CN(CCCOc1ccccc1)Cc1nccn1C`, the INHIBITION is -27.01%.
As to `O=C(NC[C@H]1Cn2c(-c3ccccc3)cnc2CO1)C1CC1`, the INHIBITION amounted to 35.6%.
Consider `CN(C(=O)c1ccco1)C1CCC(NC(=O)OC(C)(C)C)CC1` (stereo not given), for which the INHIBITION was determined as 38.67%.
Consider `O=C(c1cc(=O)c(OCc2ccccc2F)co1)N1CCSCC1`, for which the INHIBITION is 36.6%.
For `COCc1nnc(C(=O)N(C)Cc2cnc3ccccn23)o1`, the INHIBITION worked out at 80.13%.
`CC(C)(O)CN1CCN(C(=O)c2cccn2Cc2ccccc2)CC1`: the INHIBITION is recorded as -36.56%.
With `COc1cc(C)ccc1C(=O)N1CCC2(CCC(=O)N(C(C)C)C2)CC1`, the INHIBITION is -4.62%.
`Cc1nn2cc(CCNC(=O)c3cc(C(C)C)nn3C)nc2s1`: the INHIBITION is recorded as -8.8%.
